Results reported in ChEMBL document CHEMBL2218924, “A broad activity screen in support of a chemogenomic map for kinase signalling research and drug discovery” (Biochem J, 2013).

Legend:
[1] = target: T1, Ephrin type-A receptor 3 (Homo sapiens) (UniProt P29320); settings: at 10 µM
T1 sequence (whole entry): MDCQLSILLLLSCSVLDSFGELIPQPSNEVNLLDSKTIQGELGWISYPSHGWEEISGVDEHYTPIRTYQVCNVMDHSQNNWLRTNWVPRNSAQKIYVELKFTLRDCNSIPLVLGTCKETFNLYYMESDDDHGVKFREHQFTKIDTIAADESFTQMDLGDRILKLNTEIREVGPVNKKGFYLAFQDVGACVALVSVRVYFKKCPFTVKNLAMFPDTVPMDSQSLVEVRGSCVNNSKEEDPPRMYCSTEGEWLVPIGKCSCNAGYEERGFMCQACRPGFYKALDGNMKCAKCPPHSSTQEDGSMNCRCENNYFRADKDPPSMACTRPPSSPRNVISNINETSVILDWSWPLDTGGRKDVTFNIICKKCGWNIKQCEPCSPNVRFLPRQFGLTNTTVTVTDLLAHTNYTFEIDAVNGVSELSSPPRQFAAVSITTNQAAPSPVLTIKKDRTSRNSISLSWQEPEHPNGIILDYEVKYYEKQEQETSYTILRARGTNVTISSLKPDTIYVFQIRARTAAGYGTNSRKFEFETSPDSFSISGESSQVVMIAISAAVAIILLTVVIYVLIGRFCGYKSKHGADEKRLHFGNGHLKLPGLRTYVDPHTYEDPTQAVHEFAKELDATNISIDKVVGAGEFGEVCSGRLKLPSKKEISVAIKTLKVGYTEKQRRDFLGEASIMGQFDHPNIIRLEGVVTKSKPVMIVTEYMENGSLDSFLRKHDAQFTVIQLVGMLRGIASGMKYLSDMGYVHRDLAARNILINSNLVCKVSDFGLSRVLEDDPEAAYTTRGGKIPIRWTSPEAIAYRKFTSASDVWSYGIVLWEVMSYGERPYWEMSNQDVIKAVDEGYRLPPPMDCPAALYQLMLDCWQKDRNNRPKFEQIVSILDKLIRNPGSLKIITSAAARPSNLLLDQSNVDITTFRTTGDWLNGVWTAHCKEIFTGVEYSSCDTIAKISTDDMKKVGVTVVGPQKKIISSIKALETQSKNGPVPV

[2] = target: Ephrin type-A receptor 7 (Homo sapiens) (UniProt Q15375); settings: at 1 µM
Chain of Ephrin type-A receptor 7 (Homo sapiens) (Q15375 28-998 limits assumed): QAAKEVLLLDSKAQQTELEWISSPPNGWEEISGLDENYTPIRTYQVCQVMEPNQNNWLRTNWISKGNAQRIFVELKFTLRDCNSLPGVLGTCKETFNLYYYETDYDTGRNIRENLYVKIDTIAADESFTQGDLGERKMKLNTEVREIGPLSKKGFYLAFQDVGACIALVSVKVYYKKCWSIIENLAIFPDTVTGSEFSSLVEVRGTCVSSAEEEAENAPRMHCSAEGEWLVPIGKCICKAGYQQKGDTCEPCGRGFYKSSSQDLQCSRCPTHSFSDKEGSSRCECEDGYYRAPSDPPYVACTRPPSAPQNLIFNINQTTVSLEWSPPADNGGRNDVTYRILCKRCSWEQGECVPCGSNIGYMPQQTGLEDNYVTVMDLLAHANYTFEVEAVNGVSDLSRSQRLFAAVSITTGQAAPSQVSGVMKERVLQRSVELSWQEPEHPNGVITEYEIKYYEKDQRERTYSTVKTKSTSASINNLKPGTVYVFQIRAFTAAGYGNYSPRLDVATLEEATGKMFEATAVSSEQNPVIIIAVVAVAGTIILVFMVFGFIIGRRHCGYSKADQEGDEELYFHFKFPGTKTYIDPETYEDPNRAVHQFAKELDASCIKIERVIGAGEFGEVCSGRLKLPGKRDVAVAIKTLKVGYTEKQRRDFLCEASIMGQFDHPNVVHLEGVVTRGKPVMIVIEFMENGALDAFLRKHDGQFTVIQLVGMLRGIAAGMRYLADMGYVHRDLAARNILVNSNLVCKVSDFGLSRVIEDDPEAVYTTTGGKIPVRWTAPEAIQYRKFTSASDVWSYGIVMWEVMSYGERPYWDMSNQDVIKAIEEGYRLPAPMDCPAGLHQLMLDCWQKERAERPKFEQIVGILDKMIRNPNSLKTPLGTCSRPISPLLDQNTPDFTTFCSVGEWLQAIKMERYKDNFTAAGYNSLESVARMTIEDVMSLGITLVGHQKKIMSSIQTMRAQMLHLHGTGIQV

[3] = target: Ephrin type-A receptor 7 (Homo sapiens) (UniProt Q15375); settings: at 10 µM
[4] = target: T2, Ephrin type-A receptor 8 (Homo sapiens) (UniProt P29322); settings: at 1 µM
T2 sequence (whole entry): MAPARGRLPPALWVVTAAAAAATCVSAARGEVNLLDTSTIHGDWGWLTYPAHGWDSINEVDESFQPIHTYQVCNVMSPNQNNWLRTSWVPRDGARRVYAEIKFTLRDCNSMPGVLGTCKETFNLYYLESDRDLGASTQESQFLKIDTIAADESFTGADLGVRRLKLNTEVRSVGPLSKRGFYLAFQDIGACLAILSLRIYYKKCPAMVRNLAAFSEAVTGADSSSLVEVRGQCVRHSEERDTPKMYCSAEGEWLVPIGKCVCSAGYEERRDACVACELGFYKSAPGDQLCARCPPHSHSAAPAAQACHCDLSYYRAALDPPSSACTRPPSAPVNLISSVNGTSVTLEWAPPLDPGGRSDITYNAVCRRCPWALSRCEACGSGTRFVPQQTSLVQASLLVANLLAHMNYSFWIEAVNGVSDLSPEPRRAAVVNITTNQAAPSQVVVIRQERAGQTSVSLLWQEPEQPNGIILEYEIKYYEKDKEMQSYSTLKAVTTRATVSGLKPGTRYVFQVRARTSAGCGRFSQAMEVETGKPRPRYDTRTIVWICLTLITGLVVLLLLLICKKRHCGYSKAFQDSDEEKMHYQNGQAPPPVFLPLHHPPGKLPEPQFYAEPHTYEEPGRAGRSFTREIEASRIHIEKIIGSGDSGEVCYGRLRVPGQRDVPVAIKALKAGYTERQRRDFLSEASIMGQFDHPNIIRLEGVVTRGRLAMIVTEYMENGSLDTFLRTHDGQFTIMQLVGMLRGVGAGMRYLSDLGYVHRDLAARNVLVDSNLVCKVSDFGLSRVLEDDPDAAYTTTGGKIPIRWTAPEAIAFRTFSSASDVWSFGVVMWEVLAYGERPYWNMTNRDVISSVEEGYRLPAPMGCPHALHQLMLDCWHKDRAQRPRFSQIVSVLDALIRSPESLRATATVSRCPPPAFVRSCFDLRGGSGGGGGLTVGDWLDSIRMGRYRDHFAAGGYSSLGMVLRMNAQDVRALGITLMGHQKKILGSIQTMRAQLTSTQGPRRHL

[5] = target: T2, Ephrin type-A receptor 8 (Homo sapiens); settings: at 10 µM
[6] = target: T3, Ephrin type-B receptor 1 (Homo sapiens) (UniProt P54762); settings: at 10 µM
T3 sequence (whole entry): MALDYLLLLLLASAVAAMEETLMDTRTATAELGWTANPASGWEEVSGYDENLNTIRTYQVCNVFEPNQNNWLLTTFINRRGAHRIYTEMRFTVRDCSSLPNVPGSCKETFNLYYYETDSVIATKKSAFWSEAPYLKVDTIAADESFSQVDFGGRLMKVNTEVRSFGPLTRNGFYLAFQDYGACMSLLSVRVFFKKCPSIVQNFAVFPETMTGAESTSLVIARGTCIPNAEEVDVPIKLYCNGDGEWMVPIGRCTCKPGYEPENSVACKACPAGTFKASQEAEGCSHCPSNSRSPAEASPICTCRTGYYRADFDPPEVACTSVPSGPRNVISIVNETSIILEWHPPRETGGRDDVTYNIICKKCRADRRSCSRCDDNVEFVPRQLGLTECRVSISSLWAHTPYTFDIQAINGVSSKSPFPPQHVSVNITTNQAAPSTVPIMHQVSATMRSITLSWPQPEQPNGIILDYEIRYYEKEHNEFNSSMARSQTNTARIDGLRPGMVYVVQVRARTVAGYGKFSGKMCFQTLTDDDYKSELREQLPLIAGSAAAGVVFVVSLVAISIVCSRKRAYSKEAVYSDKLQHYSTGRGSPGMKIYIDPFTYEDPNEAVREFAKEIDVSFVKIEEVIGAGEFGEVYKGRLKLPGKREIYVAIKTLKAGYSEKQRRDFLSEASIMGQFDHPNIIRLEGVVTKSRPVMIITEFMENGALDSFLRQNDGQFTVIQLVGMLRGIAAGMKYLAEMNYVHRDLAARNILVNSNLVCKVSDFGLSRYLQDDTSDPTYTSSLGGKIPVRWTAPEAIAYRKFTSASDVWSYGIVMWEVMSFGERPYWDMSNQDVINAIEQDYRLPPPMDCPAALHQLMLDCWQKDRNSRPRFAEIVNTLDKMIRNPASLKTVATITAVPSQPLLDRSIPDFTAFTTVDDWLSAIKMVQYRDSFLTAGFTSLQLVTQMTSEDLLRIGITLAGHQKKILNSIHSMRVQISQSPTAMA

[7] = target: T4, Ephrin type-B receptor 2 (Homo sapiens) (UniProt P29323); settings: at 10 µM
T4 sequence (whole entry): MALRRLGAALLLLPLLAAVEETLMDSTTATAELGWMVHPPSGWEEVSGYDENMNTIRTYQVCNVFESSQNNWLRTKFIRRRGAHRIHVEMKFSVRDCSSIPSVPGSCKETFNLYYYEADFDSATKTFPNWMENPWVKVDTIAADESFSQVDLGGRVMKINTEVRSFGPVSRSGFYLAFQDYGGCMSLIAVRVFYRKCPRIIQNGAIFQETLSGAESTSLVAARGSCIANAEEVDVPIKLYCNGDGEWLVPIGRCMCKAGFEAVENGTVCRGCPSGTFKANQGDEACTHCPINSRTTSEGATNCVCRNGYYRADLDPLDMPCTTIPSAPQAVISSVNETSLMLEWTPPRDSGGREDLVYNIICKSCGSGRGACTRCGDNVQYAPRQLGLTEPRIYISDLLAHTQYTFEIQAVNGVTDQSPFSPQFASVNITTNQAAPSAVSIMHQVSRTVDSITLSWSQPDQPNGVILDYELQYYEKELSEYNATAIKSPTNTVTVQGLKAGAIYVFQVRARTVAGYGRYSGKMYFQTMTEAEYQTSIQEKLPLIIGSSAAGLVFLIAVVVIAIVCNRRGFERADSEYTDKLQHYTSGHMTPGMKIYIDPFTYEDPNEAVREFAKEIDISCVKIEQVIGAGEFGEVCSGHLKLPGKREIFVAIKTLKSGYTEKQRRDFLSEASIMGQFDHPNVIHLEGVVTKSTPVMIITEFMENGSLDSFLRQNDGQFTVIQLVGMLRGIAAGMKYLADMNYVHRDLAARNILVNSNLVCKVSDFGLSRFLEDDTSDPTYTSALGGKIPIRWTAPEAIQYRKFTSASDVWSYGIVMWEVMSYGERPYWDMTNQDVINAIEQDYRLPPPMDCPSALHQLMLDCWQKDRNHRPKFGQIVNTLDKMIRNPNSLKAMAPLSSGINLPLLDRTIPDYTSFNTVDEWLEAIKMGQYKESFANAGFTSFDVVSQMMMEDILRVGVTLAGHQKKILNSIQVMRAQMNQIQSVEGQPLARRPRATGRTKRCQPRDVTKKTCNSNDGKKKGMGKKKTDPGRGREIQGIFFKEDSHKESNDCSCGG

[8] = target: T5, Ephrin type-B receptor 4 (Homo sapiens) (UniProt P54760); settings: at 10 µM
T5 sequence (whole entry): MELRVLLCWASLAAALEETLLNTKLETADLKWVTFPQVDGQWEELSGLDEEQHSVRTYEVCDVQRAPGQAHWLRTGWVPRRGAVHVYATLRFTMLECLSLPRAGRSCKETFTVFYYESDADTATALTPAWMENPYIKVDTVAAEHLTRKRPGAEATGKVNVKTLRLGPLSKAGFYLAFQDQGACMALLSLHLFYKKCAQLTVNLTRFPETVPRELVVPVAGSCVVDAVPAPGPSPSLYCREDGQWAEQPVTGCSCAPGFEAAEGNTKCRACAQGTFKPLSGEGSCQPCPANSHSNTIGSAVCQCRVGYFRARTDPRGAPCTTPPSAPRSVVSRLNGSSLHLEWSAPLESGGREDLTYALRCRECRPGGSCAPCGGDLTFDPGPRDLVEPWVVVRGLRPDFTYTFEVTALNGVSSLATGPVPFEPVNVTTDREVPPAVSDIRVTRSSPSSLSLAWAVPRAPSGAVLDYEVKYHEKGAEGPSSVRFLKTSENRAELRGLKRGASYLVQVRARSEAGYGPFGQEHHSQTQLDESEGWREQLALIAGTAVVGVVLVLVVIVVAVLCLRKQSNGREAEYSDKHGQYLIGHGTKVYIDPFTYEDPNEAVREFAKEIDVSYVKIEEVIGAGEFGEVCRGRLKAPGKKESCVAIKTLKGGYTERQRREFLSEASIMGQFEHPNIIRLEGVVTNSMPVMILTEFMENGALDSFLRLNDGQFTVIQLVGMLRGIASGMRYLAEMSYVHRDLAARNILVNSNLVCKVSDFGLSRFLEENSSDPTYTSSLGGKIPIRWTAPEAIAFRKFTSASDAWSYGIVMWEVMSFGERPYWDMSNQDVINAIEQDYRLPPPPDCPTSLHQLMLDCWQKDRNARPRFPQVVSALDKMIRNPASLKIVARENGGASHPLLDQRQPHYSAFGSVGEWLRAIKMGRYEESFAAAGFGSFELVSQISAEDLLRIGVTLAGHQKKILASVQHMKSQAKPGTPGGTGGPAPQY

[9] = target: Receptor tyrosine-protein kinase erbB-4 (Homo sapiens) (UniProt Q15303); settings: at 10 µM
Chain of Receptor tyrosine-protein kinase erbB-4 (Homo sapiens) (Q15303 whole entry): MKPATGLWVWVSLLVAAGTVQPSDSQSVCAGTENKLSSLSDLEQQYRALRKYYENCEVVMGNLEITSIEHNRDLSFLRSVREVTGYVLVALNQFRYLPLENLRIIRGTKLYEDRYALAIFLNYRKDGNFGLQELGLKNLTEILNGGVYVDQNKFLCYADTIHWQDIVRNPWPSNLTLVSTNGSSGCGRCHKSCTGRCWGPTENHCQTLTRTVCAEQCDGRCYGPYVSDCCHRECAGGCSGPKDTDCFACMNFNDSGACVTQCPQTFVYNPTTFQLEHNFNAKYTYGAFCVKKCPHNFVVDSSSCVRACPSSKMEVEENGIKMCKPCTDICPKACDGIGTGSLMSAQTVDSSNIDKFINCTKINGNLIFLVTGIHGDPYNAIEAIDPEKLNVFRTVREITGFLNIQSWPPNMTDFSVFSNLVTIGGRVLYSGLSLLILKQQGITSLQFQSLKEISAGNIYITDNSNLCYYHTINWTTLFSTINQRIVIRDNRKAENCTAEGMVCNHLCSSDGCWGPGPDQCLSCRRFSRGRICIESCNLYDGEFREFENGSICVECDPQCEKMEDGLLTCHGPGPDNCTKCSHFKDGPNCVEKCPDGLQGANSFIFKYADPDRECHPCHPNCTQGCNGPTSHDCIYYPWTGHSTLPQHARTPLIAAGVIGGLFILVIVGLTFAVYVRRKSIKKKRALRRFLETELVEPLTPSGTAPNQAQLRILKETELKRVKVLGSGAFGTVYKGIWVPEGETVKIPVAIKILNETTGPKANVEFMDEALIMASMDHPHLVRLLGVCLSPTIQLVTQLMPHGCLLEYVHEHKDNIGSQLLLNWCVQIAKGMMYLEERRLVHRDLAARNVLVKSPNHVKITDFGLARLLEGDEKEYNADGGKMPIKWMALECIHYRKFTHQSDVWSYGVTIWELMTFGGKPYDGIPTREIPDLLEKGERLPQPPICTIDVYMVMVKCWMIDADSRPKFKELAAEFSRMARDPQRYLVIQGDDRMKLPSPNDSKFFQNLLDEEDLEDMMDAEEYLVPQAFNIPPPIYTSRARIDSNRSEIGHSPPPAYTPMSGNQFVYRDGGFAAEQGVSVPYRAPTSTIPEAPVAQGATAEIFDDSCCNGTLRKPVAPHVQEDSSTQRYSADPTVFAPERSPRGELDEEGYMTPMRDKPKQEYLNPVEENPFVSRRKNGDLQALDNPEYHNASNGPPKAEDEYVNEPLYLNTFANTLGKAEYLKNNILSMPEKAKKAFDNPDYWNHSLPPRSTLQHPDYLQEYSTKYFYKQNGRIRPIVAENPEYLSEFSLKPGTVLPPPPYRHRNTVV

[10] = target: Focal adhesion kinase 1 (Homo sapiens) (UniProt Q05397); settings: at 1 µM
Chain of Focal adhesion kinase 1 (Homo sapiens) (Q05397 2-1052 limits assumed): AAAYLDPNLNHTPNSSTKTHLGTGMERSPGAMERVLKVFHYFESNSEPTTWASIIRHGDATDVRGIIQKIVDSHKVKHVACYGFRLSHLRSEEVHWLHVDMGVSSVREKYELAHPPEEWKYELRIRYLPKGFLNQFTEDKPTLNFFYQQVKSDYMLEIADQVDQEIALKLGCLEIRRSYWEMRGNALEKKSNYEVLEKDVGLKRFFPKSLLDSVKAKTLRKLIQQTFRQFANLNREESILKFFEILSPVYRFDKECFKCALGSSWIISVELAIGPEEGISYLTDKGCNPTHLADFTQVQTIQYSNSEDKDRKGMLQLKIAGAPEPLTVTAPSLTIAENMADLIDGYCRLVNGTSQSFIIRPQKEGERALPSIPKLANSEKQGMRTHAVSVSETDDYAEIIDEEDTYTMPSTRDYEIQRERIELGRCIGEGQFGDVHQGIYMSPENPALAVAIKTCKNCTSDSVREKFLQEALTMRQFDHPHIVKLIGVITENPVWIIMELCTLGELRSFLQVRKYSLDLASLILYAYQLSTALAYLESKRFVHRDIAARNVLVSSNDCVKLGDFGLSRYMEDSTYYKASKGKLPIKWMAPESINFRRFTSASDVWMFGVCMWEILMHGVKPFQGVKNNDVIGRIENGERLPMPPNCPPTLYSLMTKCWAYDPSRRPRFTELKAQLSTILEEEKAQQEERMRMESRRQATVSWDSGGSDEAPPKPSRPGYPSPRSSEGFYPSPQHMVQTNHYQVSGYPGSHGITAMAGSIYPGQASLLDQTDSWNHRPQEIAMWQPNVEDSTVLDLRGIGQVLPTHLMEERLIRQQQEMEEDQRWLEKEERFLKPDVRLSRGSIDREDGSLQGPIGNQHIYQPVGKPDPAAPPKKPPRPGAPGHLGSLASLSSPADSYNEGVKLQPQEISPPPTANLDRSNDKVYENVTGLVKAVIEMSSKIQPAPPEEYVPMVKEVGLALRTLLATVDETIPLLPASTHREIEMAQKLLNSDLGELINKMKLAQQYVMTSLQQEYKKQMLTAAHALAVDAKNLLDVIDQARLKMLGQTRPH

For `N#CCCc1ccc2c(c1)-c1[nH]c3ccc([N+](=O)[O-])cc3c1CC(=O)N2`, the residual activity [1] was 43%, the residual activity [2] was 79% and the residual activity [3] was 56%. For the same molecule, the residual activity [4] was 77%, the residual activity [5] was 69% and the residual activity [6] was 74%. The residual activity [7] was 67%, the residual activity [8] was 77% and the residual activity [9] was 76%. The residual activity [10] was 50%.
